Laboratory results: PubChem BioAssay (NCI)
The panel holds about 79,000 compounds, 15% with a hit somewhere; the sample as a whole holds those more often. Activity calls are given as the source filed them. Rule as the data show it: active = growth inhibition above about 70%; inactive = the rest.

Test: NCI Yeast Anticancer Drug Screen. Data for the rad14 strain (AID 159);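 also: 0% = growth of vehicle-treated control cultures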
Details: S. cerevisiae rad14 strain growth inhibition, active compounds read high
Experimental: Growth inhibition of yeast strains with defined genetic alterations is measured as a screen for potential anti-cancer activity. Selected strains with alterations in DNA damage repair or cell cycle control were exposed to compounds and growth inhibition was measured relative to vehicle treated controls. The strain used in this assay is rad14

Measured: growth inhibition

N#C/C(=C/c1c(Cl)cccc1Cl)C(N)=O
active: at 100.0 µM 97%
inactive: at 1.2 µM -3% | at 3.7 µM -15% | at 11.0 µM -1% | at 33.0 µM 55%

O=C(/C=C/c1cccc2ccccc12)c1ccc(Cl)cc1
inactive: at 1.2 µM -28% | at 3.7 µM -23% | at 11.0 µM -30% | at 33.0 µM -38% | at 100.0 µM -35%

O=Cc1coc2ccccc2c1=O
inactive: at 1.2 µM -16% | at 3.7 µM -7% | at 11.0 µM 8% | at 33.0 µM 16%
active: at 100.0 µM 95%

CCNc1ccc2c(c1)C(=O)N(OS(C)(=O)=O)C2=O
inactive: at 1.2 µM 3% | at 3.7 µM 0% | at 11.0 µM 3% | at 33.0 µM 16% | at 100.0 µM 34%

COC(=O)c1n[nH]c(C)c1N=NN(C)CCC#N
active: at 11.0 µM 72% | at 33.0 µM 99% | at 100.0 µM 99%
inactive: at 1.2 µM 1% | at 3.7 µM 11%

CN(C)CCNc1cccc2sc3ccc(O)cc3c(=O)c12
inactive: at 1.2 µM -1% | at 3.7 µM 1% | at 11.0 µM 5% | at 33.0 µM 12% | at 100.0 µM 19%

C/C=C/[P+](c1ccccc1)(c1ccccc1)c1ccccc1
inactive: at 1.2 µM 30% | at 3.7 µM 27% | at 11.0 µM 28% | at 33.0 µM 63%
active: at 100.0 µM 97%

c1ccc(N2N=C3N(c4ccccc4)C2N3c2ccccc2)cc1
active: at 100.0 µM 92%
inactive: at 1.2 µM -33% | at 3.7 µM -36% | at 11.0 µM -20% | at 33.0 µM 20%
